Experimental data published in PubChem BioAssay.
Values joined by “and” are separate entries in the source; they are usually repeats but may differ in a detail not shown here. Identical values can stand only once. Active and inactive are the calls of the source.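 Rule for the calls, unless noted: active = at least 20% inhibition of 6-phosphogluconate dehydrogenase activity; inactive = the rest.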

How the values were obtained:
[1] = molecular target: 6-phosphogluconate dehydrogenase, decarboxylating (Homo sapiens) (UniProt P52209); assay: 6PGD enzyme inhibitors, primary screen, biochemical, human, recombinant enzyme, NADPH absorbance (AID 1159550); details: recombinant 6PGD, NADPH absorbance 341 nm; at 10 µM; stronger effect = higher value
Chain of 6-phosphogluconate dehydrogenase, decarboxylating (Homo sapiens) (P52209 whole entry, looked up): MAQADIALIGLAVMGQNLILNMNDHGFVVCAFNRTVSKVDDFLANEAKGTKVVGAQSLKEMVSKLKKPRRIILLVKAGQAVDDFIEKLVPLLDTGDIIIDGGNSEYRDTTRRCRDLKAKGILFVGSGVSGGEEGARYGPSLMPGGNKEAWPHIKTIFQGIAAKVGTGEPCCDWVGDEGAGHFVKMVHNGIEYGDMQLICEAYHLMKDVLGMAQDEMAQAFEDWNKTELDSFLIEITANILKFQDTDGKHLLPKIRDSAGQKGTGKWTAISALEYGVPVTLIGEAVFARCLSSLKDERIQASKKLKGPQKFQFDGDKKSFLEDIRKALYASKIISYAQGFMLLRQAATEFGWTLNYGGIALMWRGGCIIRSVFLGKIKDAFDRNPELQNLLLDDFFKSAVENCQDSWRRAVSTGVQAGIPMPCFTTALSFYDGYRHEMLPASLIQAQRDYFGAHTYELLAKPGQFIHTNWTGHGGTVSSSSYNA

[2] = differential killing of epithelial or mesenchymal cells, primary screen, imaging, PC-3E GFP, TEM4-18 mCherry, co-culture (AID 1345086;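 active = compounds killing one labelled cell type while sparing the other, by normalised counts and ratio limits, not self-fluorescent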;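 for all read-outs here: cells exposed to compound for 72 h before imaging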;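 for red/green cell ratio (normalised): normalised mesenchymal count divided by normalised epithelial count so high means epithelial killing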); details: imaging cell counts, at 1 µM; for red/green cell ratio (normalised): actives lie on both sides, counts scaled to control wells, 1 = unselective
[3] = molecular target: Mitogen-activated protein kinase 7 (Homo sapiens) (UniProt Q13164); assay: ERK5 transactivation activators in reporter cells, primary screen, cell-based, HTS (AID 1508626;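 active = luciferase signal above three times the same-plate solvent-only control wells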;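 note: luciferase driven by Gal4-ERK5 fusion binding five Gal4 sites before minimal TATA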); details: HeLa Gal4-ERK5 transactivation, 18 h, at 5 µM, stronger effect = higher value
Chain of Mitogen-activated protein kinase 7 (Homo sapiens) (Q13164 whole entry, looked up, the tested form may be a part): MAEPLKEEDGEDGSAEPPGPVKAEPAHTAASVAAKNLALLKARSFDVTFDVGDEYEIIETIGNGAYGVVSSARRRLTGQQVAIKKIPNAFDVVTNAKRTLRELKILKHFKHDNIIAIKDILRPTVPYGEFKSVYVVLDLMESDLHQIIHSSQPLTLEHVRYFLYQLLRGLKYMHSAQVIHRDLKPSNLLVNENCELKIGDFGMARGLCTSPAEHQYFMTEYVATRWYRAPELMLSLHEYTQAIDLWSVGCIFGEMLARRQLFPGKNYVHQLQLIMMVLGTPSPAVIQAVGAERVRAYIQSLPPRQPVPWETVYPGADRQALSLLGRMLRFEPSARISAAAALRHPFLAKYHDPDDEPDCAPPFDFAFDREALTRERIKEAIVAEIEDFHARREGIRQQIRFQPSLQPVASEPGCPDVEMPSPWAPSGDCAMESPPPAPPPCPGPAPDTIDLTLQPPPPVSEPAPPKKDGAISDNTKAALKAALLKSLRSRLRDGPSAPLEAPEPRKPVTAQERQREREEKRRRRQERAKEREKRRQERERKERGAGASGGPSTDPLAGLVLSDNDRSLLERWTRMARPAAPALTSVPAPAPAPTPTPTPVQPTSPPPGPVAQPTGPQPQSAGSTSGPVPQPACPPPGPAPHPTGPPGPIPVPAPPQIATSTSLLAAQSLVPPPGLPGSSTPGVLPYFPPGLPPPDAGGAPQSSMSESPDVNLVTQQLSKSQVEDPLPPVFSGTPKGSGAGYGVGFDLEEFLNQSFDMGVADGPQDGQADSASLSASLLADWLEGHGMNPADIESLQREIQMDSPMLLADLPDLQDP

[4] = measured here: epithelial PC-3E GFP cell survival
[5] = measured here: mesenchymal TEM4-18 mCherry cell survival

| Compound | inhibition [1] | red/green cell ratio (normalised) [2] | normalised cell number [2, 4] | normalised cell number [2, 5] | luciferase signal [3] |
| --- | --- | --- | --- | --- | --- |
| NC(C(=O)O)C(O)C(=O)O (stereo not given) | 17.7% (inactive) | 1.01 (inactive) | 1.05 | 1.06 | 260 AU (active) |
| CCNC(=O)CC[C@H](N)C(=O)O | 3.3% (inactive) | 0.97 (inactive) | 1.09 | 1.06 | 164 AU (inactive) |
| COc1cc(O)ccc1C(C)=O | 12.4% (inactive) | 0.96 (inactive) | 0.95 | 0.91 | 124 AU (inactive) |
| CC(=O)O[C@H]1C[C@@H](OC(C)=O)C(C)(C)C2CC(=O)[C@]3(C)C(CC[C@@]4(C)[C@H](C(=O)O)OC(=O)C5OC543)[C@]21C (stereo not given in full) | 1.04% (inactive) | 1 (inactive) | 0.99 | 0.99 | 120 AU (inactive) |
| COc1cc2ccc(=O)oc2c(OC)c1OC | 1.65% (inactive) | 0.93 (inactive) | 0.81 | 0.75 | 16 AU (inactive) |
| COc1ccc([C@H]2Oc3cc(OC)cc(OC)c3C[C@H]2O)cc1 | -0.838% (inactive) | 0.79 (inactive) | 1.04 | 0.82 | 84 AU (inactive) |
| COc1cc(-c2coc3cc(OC)c(OC)c(OC)c3c2=O)cc(OC)c1OC | 12.5% (inactive) | 1.13 (inactive) | 0.98 | 1.1 | 100 AU (inactive) |
| CCOC(=O)c1c(C)cc(O)c(C=O)c1O | -5.47% (inactive) | 0.95 (inactive) | 0.99 | 0.94 | 56 AU (inactive) |
| CCCCCC(=O)Cc1cc(O)cc(O)c1C(=O)Oc1cc(CC(=O)CCCCC)c(C(=O)O)c(OC)c1 | 6.8% (inactive) | 1.08 (inactive) | 0.95 | 1.03 | 160 AU (inactive) |
| O=C(Oc1cc(O)cc2c1C[C@@H](OC(=O)c1cc(O)c(O)c(O)c1)[C@@H](c1cc(O)c(O)c(O)c1)O2)c1cc(O)c(O)c(O)c1 | 10.8% (inactive) | 1.04 (inactive) | 0.96 | 0.99 | 44 AU (inactive) |
| COc1cc(O)c(C(=O)c2ccccc2)cc1O | -3.44% (inactive) | 0.89 (inactive) | 1.31 | 1.17 | 48 AU (inactive) |
| COc1ccc(-c2coc3c(O)c(OC)ccc3c2=O)cc1 | 11.6% (inactive) | 0.97 (inactive) | 1.1 | 1.06 | 100 AU (inactive) |
| COc1cc(C(C)=O)cc(OC)c1O | -40.3% (inactive) | 1.05 (inactive) | 0.87 | 0.91 | 64 AU (inactive) |
| CCC(C(=O)O)c1ccccc1 (stereo not given) | -10% (inactive) | 1.07 (inactive) | 1.08 | 1.15 | 76 AU (inactive) |
| OC[C@H]1O[C@@H](n2cnc3c(NCc4ccco4)ncnc32)[C@H](O)[C@@H]1O | 3.79% (inactive) | 1.48 (inactive) | 0.37 | 0.55 | 40 AU (inactive) |
| COc1cc(O)c(C)c(O)c1 | 5.9% (inactive) | 0.94 (inactive) | 1.19 | 1.12 | 48 AU (inactive) |
| COc1ccc2c(c1)OCc1c-2oc2cc(OC)ccc12 | 2.98% (inactive) | 0.82 (inactive) | 1.14 | 0.93 | 96 AU (inactive) |
| COc1ccc2c(c1)OCC(Cc1ccc(OC)c(OC(C)=O)c1)C2=O (stereo not given) | 2.88% (inactive) | 0.86 (inactive) | 0.47 | 0.4 | 80 AU (inactive) |
| C=C1CCC(C2CC(=O)OC2=O)C(=O)CCC2C1CC2(C)C (stereo not given) | 13.1% (inactive) | 0.84 (inactive) | 1.27 | 1.06 | 144 AU (inactive) |
| CC(C)=CCOc1cc2oc(=O)ccc2cc1O | 1.28% (inactive) | 1.03 (inactive) | 1.12 | 1.16 | 36 AU (inactive) |
| CC12CCC3C(CC3(C)C)C(C)(CCC1=O)O2 (stereo not given) | 11.8% (inactive) | 1.12 (inactive) | 0.97 | 1.09 | 60 AU (inactive) |
| Oc1cc(O)c2c(c1)O[C@H](c1cc(O)c(O)c(O)c1)[C@H](O)C2 | -13.7% (inactive) | 1.12 (inactive) | 0.76 | 0.85 | 172 AU (inactive) |
| COc1cc2c(cc1OC)C(=O)OC2 | 7.46% (inactive) | 0.97 (inactive) | 0.96 | 0.94 | 160 AU (inactive) |
| COc1cc2c(cc1OC)C1(O)C(=O)c3ccc(O)c(C(=O)O)c3OC1CO2 (stereo not given) | 11.5% (inactive) | 1 (inactive) | 1.11 | 1.11 | 16 AU (inactive) |
| COC(=O)c1c(C)cc(O)cc1O | 7.84% (inactive) | 1.06 (inactive) | 0.91 | 0.97 | 36 AU (inactive) |
| COc1ccc2c(c1)OC[C@@H](Cc1ccc(OC)c(OC)c1)[C@@H]2O | 11.8% (inactive) | 0.93 (inactive) | 0.92 | 0.85 | 68 AU (inactive) |

| Compound | inhibition [1] | red/green cell ratio (normalised) [2] | normalised cell number [2, 4] | normalised cell number [2, 5] | luciferase signal [3] |
| --- | --- | --- | --- | --- | --- |
| OC[C@@H](O)[C@@H](O[C@@H]1O[C@H](CO)[C@@H](O)[C@H](O)[C@H]1O)[C@H](O)[C@@H](O)CO | 10.6% (inactive) | 0.88 (inactive) | 1.03 | 0.9 | 208 AU (inactive) |
| COc1ccc2c(c1OC)OC[C@@H](c1ccc(OC)c(OC)c1OC)C2 | -2.69% (inactive) | 0.93 (inactive) | 0.93 | 0.86 | 96 AU (inactive) |
| CC(C(=O)O)[C@H]1CCC2C3CC=C4C[C@@H](O)CC[C@]4(C)C3CC[C@@]21C (stereo not given in full) | 8.3% (inactive) | 0.91 (inactive) | 1.12 | 1.02 | 44 AU (inactive) |
| CC(C)c1c(O)c(-c2cc3c(c(C(C)C)c2O)CCC2C(C)(C)CCC[C@]32C)cc2c1CCC1C(C)(C)CCC[C@]21C (stereo not given in full) | -2.25% (inactive) | 1 (inactive) | 1.03 | 1.03 | 40 AU (inactive) |
| CC(C)[C@@H]1CC[C@@H](C)CC1=O | 15.9% (inactive) | 0.93 (inactive) | 1.16 | 1.08 | 52 AU (inactive) |
| S=c1[nH]c2ccccc2s1 | -1.67% (inactive) | 0.97 (inactive) | 1.13 | 1.09 | 48 AU (inactive) |
| CCCCC[C@H](CC(=O)O)C(=O)O | 0.671% (inactive) | 0.96 (inactive) | 0.99 | 0.94 | 40 AU (inactive) |
| C=CCCCCCCCCCCCC(O)CC(O)COC(C)=O (stereo not given) (tested in a mixture with another compound) | 4.12% (inactive) | 0.92 (inactive) | 1 | 0.92 | 36 AU (inactive) |
| COC(=O)c1c(C)c2c(c(C)c1O)OC(=O)c1c(C)c(Cl)c(O)c(Cl)c1O2 | 11.2% (inactive) | 0.9 (inactive) | 1.03 | 0.93 | 128 AU (inactive) |
| COc1ccc2c(c1)OCC(Cc1ccc(OC)c(OC)c1)C2=O (stereo not given) | 8.36% (inactive) | 0.98 (inactive) | 0.85 | 0.84 | 56 AU (inactive) |
| C=C[C@@](C)(O)CCC1C(=C)CCC2[C@@](C)(CO)CCC[C@]12C (stereo not given in full) | 4.45% (inactive) | 0.89 (inactive) | 1.15 | 1.03 | 36 AU (inactive) |
| O=C(O[C@@H]1Cc2c(O)cc(O)cc2O[C@@H]1c1ccc(O)c(O)c1)c1cc(O)c(O)c(O)c1 | 5.78% (inactive) | 0.99 (inactive) | 0.85 | 0.83 | 52 AU (inactive) |
| CC(=O)Oc1cc(OC(C)=O)c2c(c1)O[C@H](c1ccc(OC(C)=O)c(OC(C)=O)c1)[C@H](OC(C)=O)C2 | 13.2% (inactive) and -3.23% (inactive) | 0.86 (inactive) | 1.41 | 1.21 | 48 AU (inactive) |
| O=c1c(O)c(-c2ccccc2)oc2cc(O)ccc12 | -10.2% (inactive) | 0.89 (inactive) | 0.98 | 0.88 | 264 AU (inactive) |
| COc1ccc2c(C)cc(=O)oc2c1 | 13.6% (inactive) | 1.03 (inactive) | 1.13 | 1.16 | 60 AU (inactive) |
| CC(C)=CC1C(C(=O)O)C1(C)C (stereo not given) | -0.837% (inactive) | 1.07 (inactive) | 0.96 | 1.03 | 44 AU (inactive) |
| C=C(C)C1CC=C(CO)CC1 (stereo not given) | 1.85% (inactive) | 1.04 (inactive) | 0.95 | 0.99 | 68 AU (inactive) |
| COc1ccc2c(c1)OCC(Cc1ccc(OC)c(O)c1)C2=O (stereo not given) | 13.3% (inactive) | 0.88 (inactive) | 0.74 | 0.65 | 52 AU (inactive) |
| Oc1ccc([C@H]2Oc3cc(O)cc(O)c3C[C@H]2O)cc1 | 2.29% (inactive) | 0.95 (inactive) | 0.99 | 0.94 | 140 AU (inactive) |
| C=C1C(N)CC2CC1C2(C)C (stereo not given) | 16.7% (inactive) | 1.05 (inactive) | 1.09 | 1.15 | 60 AU (inactive) |
| C=C1C2CC[C@@]3(C)[C@H](c4ccoc4)OC(=O)C[C@]13O[C@H]1CC(=O)C(C)(C)[C@H](C(O)C(=O)OC)[C@@]21C (stereo not given in full) | -4.16% (inactive) | 0.98 (inactive) | 0.75 | 0.74 | 28 AU (inactive) |
| C#CCCCCCCCCCCCC(O)CC(O)CO (stereo not given) | 6.35% (inactive) | 0.88 (inactive) | 0.94 | 0.82 | 52 AU (inactive) |
| CC(=O)O[C@H]1C[C@@H](OC(C)=O)C(C)(C)C2C[C@@H](OC(C)=O)[C@@]3(C)C4=CC(=O)O[C@@H](c5ccoc5)[C@]4(C)CCC3[C@]21C (stereo not given in full) | 0.0743% (inactive) | 1.01 (inactive) | 1 | 1.01 | 16 AU (inactive) |
| COc1ccc2c(c1)OC[C@@H](Cc1ccc(OC)c(OC)c1)[C@H]2O | 15.8% (inactive) | 1.09 (inactive) | 0.98 | 1.07 | 76 AU (inactive) |
| CC1(C)CC23C(=O)CCC(O)C2(C)CCC13 (stereo not given) | -0.3% (inactive) | 1 (inactive) | 1.11 | 1.11 | 72 AU (inactive) |
| CC1(C)CC2C1CCC1(C)OC1CCC2(C)O (stereo not given) | 19.1% (inactive) | 1.05 (inactive) | 0.98 | 1.02 | 620 AU (active) |
